Structures are written as SMILES. “And” between values parts separate entries of the source, which are not always exact repeats. Equal entries are not always repeated.

For the experiment, the target named is Apelin receptor (Homo sapiens) (UniProt P35414). Description: APJ beta-arrestin recruitment blockade alongside CXCR6 – cell-based, DiscoveRx, panel, CHO-K1, counter-screen for CXCR6 antagonist project, SAR follow-up (AID 651598). Particulars: CHO-K1 PathHunter beta-arrestin luminescence, antagonist mode; run 3, at 80 µM (top of the series).
Apelin receptor (Homo sapiens), sequence (P35414 whole entry, looked up): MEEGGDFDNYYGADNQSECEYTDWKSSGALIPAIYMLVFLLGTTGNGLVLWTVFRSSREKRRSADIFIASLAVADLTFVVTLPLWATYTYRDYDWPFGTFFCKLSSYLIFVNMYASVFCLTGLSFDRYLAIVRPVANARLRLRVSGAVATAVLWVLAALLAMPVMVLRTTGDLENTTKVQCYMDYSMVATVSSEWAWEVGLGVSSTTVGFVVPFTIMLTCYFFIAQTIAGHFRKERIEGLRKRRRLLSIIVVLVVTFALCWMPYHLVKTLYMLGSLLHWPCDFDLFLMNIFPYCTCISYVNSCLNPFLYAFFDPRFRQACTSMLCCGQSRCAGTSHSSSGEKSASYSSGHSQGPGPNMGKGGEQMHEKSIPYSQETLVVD
The inhibition is the change of the read-out against control, counted positive when it falls. As to `COc1cc(C(=O)NC2CC3CCCC(C2)N3CC(=O)Nc2ccccc2)cc(OC)c1OC` (stereo not drawn), the inhibition was -24.7% and 10.7% and 13.8%.
The same measure for `COc1cc(C(=O)NC2CC3CCC(C2)N3CC(=O)Nc2ccccc2)cc(OC)c1OC` (stereo not drawn): 2.29% and 12.1%; for `COc1cc(C(=O)NC2CCN(CC(=O)Nc3ccccc3)CC2)cc(OC)c1OC`: 19.7%.

The values above are taken from PubChem BioAssay AID651598 (Sanford-Burnham Center for Chemical Genomics, 2012).
